Compound activity as filed in PubChem.
Sm TGR block: inhibitors of Schistosoma mansoni thioredoxin glutathione reductase | Q962Y6 | purified TGR, DTNB reduction, TNB absorbance 405 nm | Potency, µM (doses to about 114 µM), for inactives: at the top dose activity change, negative = inhibition, usual class: inhibitors | actives 3% (n = 360,000) | AID 485364; active = well fitted inhibition curve with a large enough effect; inconclusive = small, poorly fitted or top-dose-only effect; inactive = no such curve, though single readings can be large or run the other way; also: nearly all actives have a fitted effect of over 60% in size
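First, TGR (20 nM dispensed) and NADPH were mixed with compound. Second, a 15 min room-temperature incubation followed. Third, further NADPH and then DTNB were added to start the reaction. Finally, TNB absorbance was monitored kinetically.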
Vaccinia Venus: inhibitors of vaccinia virus (Venus reporter) | Vaccinia virus Venus reporter expression, fluorescence | Potency, µM (highest dose often 36.5 µM), for inactives: top-dose activity change, negative = inhibition, actives largely listed as inhibitors | actives 0.46% (n = 330,000) | AID 720580; calls by dose curve; tested in A549 cells; also: nearly all actives have a fitted effect of over 30% in size
FMDV inh: blocks foot and mouth disease virus. actives 1.2% (n = 410,000). AID 1159524. Potency, µM (top dose mostly 57.9 µM), inactives show at the highest dose activity change, negative = inhibition, actives largely listed as inhibitors. FMDV antiviral cell-based qHTS; calls by dose curve; tested in HEK293T cells; also: read-out not given here; nearly all actives have a fitted effect of over 45% in size
Lassa entry inh: inhibitors of Lassa virus binding or cell entry | Potency, µM (series often up to 37.9 µM), for inactives: at the highest dose activity change, negative = inhibition, most hits filed as inhibitors | Lassa virus pseudotype entry inhibition, cell reporter | AID 540256 | actives 1.2% (n = 300,000); calls by dose curve; tested in HEK293 cells; also: nearly all actives have a fitted effect of over 50% in size
MARV entry inh: inhibitors of Marburg virus binding or cell entry; actives 1.8% (n = 300,000); Marburg virus pseudotyped entry inhibition, cell reporter; Potency, µM (titrated, usually from 37.8 µM), for the others: at the top dose activity change, negative = inhibition, actives largely listed as inhibitors; calls by dose curve; tested in HEK293 cells
Vaccinia mCherry: inhibitors of vaccinia virus infection (mCherry reporter signal); Vaccinia virus mCherry reporter infection, fluorescence; actives 0.63% (n = 310,000); Potency, µM (doses to about 36.5 µM), without a hit: at the highest dose activity change, negative = inhibition, actives largely listed as inhibitors; calls by dose curve; tested in A549 cells; also: nearly all actives have a fitted effect of over 35% in size
* hit, by the source's call; [ ] = another dose, or the depositor's remark. A selection: hits, their analogues and other compounds. The true share with any hit is near 5.4%. % is scaled to controls: 0 for no effect and ±100 for the full control effect; potency is read from the fitted curve at half-maximal effect.

O=C(C1CCN(C2CC(=O)N(Cc3ccccc3)C2=O)CC1)N1CCCCCC1 (configuration not stated) was read as Sm TGR block 22µM*, Vaccinia Venus -14%, FMDV inh -15%, Lassa entry inh inconclusive and MARV entry inh -1%.
For COc1ccc(/C(N)=N/OC(=O)c2ccco2)cc1OC the results were Sm TGR block 0%, Vaccinia Venus -3%, FMDV inh 43%, Lassa entry inh 17%, MARV entry inh inconclusive and Vaccinia mCherry 5%.
`CC(C)(C)c1ccc(Cn2c(=N)n(CC(O)c3ccco3)c3ccccc32)cc1` (configuration not stated) gave Vaccinia Venus inconclusive, FMDV inh 20µM*, Lassa entry inh -27%, MARV entry inh 11µM* and Vaccinia mCherry inconclusive.
`CC(Sc1nnc(-c2ccco2)o1)C(=O)NCCC1=CCCCC1` (configuration not stated) gave Sm TGR block 45µM*, Vaccinia Venus -8%, FMDV inh 5%, Lassa entry inh inconclusive, MARV entry inh 0% and Vaccinia mCherry -13%.
For c1ccc(OCCOCCN2CCN(C(c3ccccc3)c3ccccc3)CC2)cc1 the results were Sm TGR block -1%, Vaccinia Venus -28%, FMDV inh -20%, Lassa entry inh inconclusive, MARV entry inh inconclusive and Vaccinia mCherry inconclusive.
`Cc1cc(C)c2c(c1)[C@@H]1C=CC[C@@H]1[C@H](c1ccc(S(=O)(=O)N3CCOCC3)cc1)N2` gave Sm TGR block 2.8µM*, Vaccinia Venus -6%, FMDV inh -19%, Lassa entry inh -3%, MARV entry inh 9% and Vaccinia mCherry inactive.
Screening Cc1cc(C)c(CN2C(=O)c3ccccc3S(=O)(=O)c3ccc(C(=O)OCC4CCCO4)cc32)c(C)c1 (configuration not stated) returned Sm TGR block 6%, Vaccinia Venus 7%, FMDV inh -6%, Lassa entry inh inconclusive and Vaccinia mCherry -2%.
`CCOC(=O)c1ccc(OCC2c3cc(OC)c(OC)cc3CCN2C(=O)Cc2ccc(OC)c(OC)c2)cc1` (configuration not stated) gave Sm TGR block -11%, Vaccinia Venus -7%, FMDV inh -15%, Lassa entry inh inconclusive and Vaccinia mCherry 4%.
Screening Cc1cc(N2CCN(C)CC2)nc2ccc(NC(=S)NCCN3CCc4ccccc4C3)cc12 returned Sm TGR block -16%, FMDV inh -22% and MARV entry inh 0%.
Screening Cc1sc(NC(=O)CCl)c(C(=O)c2ccccc2)c1C returned Sm TGR block 7.9µM*, FMDV inh inconclusive, Lassa entry inh inconclusive and MARV entry inh 2%.
Screening NCCCCNS(=O)(=O)c1ccc2c(Cl)cccc2c1 returned FMDV inh -30%.
`O=C(NCC(c1ccc2c(c1)OCO2)N1CCOCC1)c1cccc(Cl)c1` (configuration not stated) gave Sm TGR block -14%, Vaccinia Venus 4%, FMDV inh -5%, Lassa entry inh -5%[46.1 µM] and Vaccinia mCherry -13%.
CCC1CN(CCNC(=O)c2cccc3nccnc23)Cc2cc(OC)ccc2O1 (configuration not stated) was read as Vaccinia Venus 1%, FMDV inh -11% and Vaccinia mCherry -8%.
CCCCN(CC)Cc1ccc(CNC(=O)Nc2ccccc2)o1 was read as Sm TGR block 19%, FMDV inh 3%, Lassa entry inh 4% and MARV entry inh -7%.
CCC1=C(CC2NCCc3ccccc32)CC2c3cc(OC)c(OC)cc3CCN2C1 (configuration not stated) was read as Vaccinia Venus 3.5µM*, FMDV inh inconclusive, Lassa entry inh inconclusive, MARV entry inh inconclusive and Vaccinia mCherry 3.5µM*.
Screening CC1(C)CC(=O)C(C(c2ccc(F)cc2)C2C(=O)CC(C)(C)CC2=O)C(=O)C1 returned Sm TGR block 45µM*, Vaccinia Venus -9%, FMDV inh -9%, Lassa entry inh -4%, MARV entry inh 1% and Vaccinia mCherry -13%.
CC(=O)OC[C@H]1O[C@@H](ON=CC[C@@H]2C=C[C@@H](OC(C)=O)[C@@H](COC(C)=O)O2)[C@@H](OC(C)=O)[C@@H](OC(C)=O)[C@@H]1OC(C)=O was read as MARV entry inh -12%[14.2 µM].
`CCCCN(C)CCCNC(=O)Cn1nc(CC)n2c(cc3sc(C)cc32)c1=O` gave Sm TGR block 7%, Vaccinia Venus -7%, FMDV inh -8%, MARV entry inh inconclusive and Vaccinia mCherry -8%.
O=C(Oc1cc(=O)oc2c1c(=O)n1c3c(cccc23)CC1)c1ccc(F)cc1 was read as Sm TGR block 25µM*, Vaccinia Venus -21%, FMDV inh -2%, Lassa entry inh -28%, MARV entry inh -13%[46.1 µM] and Vaccinia mCherry -14%.
`CCC1CCCCN1C(=O)COc1cc(=O)n(C)c2ccccc12` (configuration not stated) gave Sm TGR block 2%, Vaccinia Venus 5%, FMDV inh -25% and Vaccinia mCherry -8%.
